Consider 34 compounds from ChEMBL document CHEMBL1961873, “Compounds: GSK PKIS; Assays: Nanosyn kinase panel” (2012).

As a reminder, the inhibition is the change of the read-out against control, counted positive when it falls.

For this test, the target named is Casein kinase I isoform gamma-2 (Homo sapiens) (UniProt P78368). The settings on record: at 1 µM.
Sequence of Casein kinase I isoform gamma-2 (Homo sapiens) (P78368 whole entry, looked up, canonical isoform): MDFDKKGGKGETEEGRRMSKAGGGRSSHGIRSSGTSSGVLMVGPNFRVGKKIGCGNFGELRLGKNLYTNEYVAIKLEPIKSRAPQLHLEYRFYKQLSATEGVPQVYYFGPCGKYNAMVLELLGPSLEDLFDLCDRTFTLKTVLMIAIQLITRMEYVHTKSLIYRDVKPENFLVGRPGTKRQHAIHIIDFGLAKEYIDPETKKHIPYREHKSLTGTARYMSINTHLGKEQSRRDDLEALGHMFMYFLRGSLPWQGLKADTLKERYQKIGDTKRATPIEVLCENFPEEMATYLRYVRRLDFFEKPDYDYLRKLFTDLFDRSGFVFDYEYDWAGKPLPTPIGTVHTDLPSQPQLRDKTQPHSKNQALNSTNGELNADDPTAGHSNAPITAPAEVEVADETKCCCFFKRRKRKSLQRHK
As to `CN(c1ccc(NC(=O)Nc2c(Cl)cccc2Cl)cc1)c1ccnc(Nc2cccc(CS(C)(=O)=O)c2)n1`, the inhibition came to 0.63%.

Turning to `CCS(=O)(=O)c1ccc(OC)c(Nc2ncc(-c3cccc(-c4ccccc4F)c3)o2)c1`, the inhibition is -0.35%.

As to `CS(=O)(=O)CCNCc1ccc(-c2ccc3ncnc(Nc4ccc(OCc5ccccc5)c(Br)c4)c3c2)o1`, the inhibition is -0.24%.

Take `N#Cc1ccc(Oc2nccc(-c3c(-c4ccc(F)cc4)ncn3C3CCNCC3)n2)cc1`: the inhibition came out at 5.15%.

With `Fc1ccc(-c2ncn(C3CCNCC3)c2-c2ccnc(Oc3ccc4c(c3)OCO4)n2)cc1`, the inhibition was found to be 9.12%.

Regarding `COc1cc(N2CCN(C(C)C)CC2)ccc1Nc1nc(Nc2ccc(F)cc2C(=O)NC[C@@H](O)CO)c2cc[nH]c2n1`, the inhibition was found to be 15.6%.

Turning to `O=C1NC(=O)C(c2cccc(Cl)c2)=C1Nc1ccc(Cl)c(C(=O)O)c1`, the inhibition is 3.4%.

In the case of `NC(=O)c1cc(-c2ccncc2)cc(-c2ccccc2)c1N`, the inhibition amounted to 4.95%.

As to `CS(=O)(=O)CCNCc1cc(-c2cc3c(Nc4ccc(OCc5cccc(F)c5)c(Cl)c4)ncnc3s2)cs1`, the inhibition stood at 4.61%.

As for `Cc1ccc(C(=O)NC2CCC2)cc1-c1ccc(C(=O)NCC2CC2)cc1`, the inhibition stood at 2.95%.

`NC(=O)c1cc(-c2ccc(F)cc2)cc(-c2ccncc2)c1N`: the inhibition stood at 6.08%.

In the case of `O=C(Nc1n[nH]c2cc(-c3ccccc3)ccc12)C1CC1`, the inhibition was found to be 4.84%.

As to `O=C(Nc1n[nH]c2nc(-c3ccc(O)cc3)c(Br)cc12)C1CC1`, the inhibition was 7.38%.

With `C/C(Nc1ccc(S(N)(=O)=O)cc1)=C1/C(=O)Nc2ccccc21`, the inhibition was 18.7%.

Consider `O=C1Nc2ccccc2/C1=C/Nc1ccc(-n2cncn2)cc1`, for which the inhibition came out at 8.25%.

As to `CCc1nccc2c1nc(-c1nonc1N)n2CC`, the inhibition came to 3.36%.

Take `CCN(CC)Cc1ccc(Nc2nccc(-c3cnn4ncccc34)n2)cc1`: the inhibition amounted to 13.7%.

As to `Fc1ccc(-c2ncn(C3CCNCC3)c2-c2ccnc(Oc3ccc(F)c(F)c3)n2)cc1`, the inhibition was determined as 1.91%.

On to `C[C@@H](Oc1cc(-n2cnc3ccc(OCC4CCN(C)CC4)cc32)sc1C(N)=O)c1ccccc1Cl`, for which the inhibition is 7.87%.

In the case of `COc1ccc2cc(-c3c(-c4ccncc4)nc(-c4ccc([S+](C)[O-])cc4C)n3C)ccc2c1` (centres undefined), the inhibition is -0.3%.

For the compound `CN1CCN(CCCNc2nc3ccc(Oc4ccc(NC(=O)Nc5cc(C(F)(F)F)ccc5F)cc4)cc3[nH]2)CC1`, the inhibition is -2.41%.

On to `Nc1nccc(-c2c(-c3ccc(F)cc3)ncn2C2CCC(O)CC2)n1` (centres undefined), for which the inhibition was 3.41%.

As to `c1ccc(Oc2ccc(Nc3ncc(-c4ccccc4)o3)cc2)cc1`, the inhibition is 2.07%.

Turning to `COc1ccc(-c2ccc3c(NC(=O)C4CC4)n[nH]c3n2)cc1`, the inhibition is 1.22%.

As to `O=C(Nc1n[nH]c2nc(-c3ccco3)ccc12)C1CC1`, the inhibition was 1.22%.

`CCS(=O)(=O)c1ccc(OC)c(Nc2ncc(-c3ccccc3Cl)o2)c1`: the inhibition was 1.51%.

`CN(C)c1ccc2c(c1)/C(=C/Nc1ccc(S(N)(=O)=O)cc1)C(=O)N2`: the inhibition was 1.27%.

With `CN(C)CCCNc1nccc(-c2c(-c3ccc(F)cc3)nn3cc(C(F)(F)F)ccc23)n1`, the inhibition was -1.02%.

`CCC(=O)Nc1ccc(C)c(-c2ccc(C(=O)NCC3CC3)cc2)c1`: the inhibition was 3.16%.

For `NS(=O)(=O)c1ccc(Nc2cc(-c3ccc(O)c(F)c3)n[nH]2)cc1`, the inhibition was 2.15%.

For the compound `COc1cc2ncn(-c3cc(OCCc4ccccc4)c(C(N)=O)s3)c2cc1OC`, the inhibition was 7.82%.

With `Cc1ccc(C(=O)NC(C)C)cc1-c1ccc(C(=O)NCC2CC2)cc1`, the inhibition is -3.47%.

Consider `NCc1ccc(-n2c(-c3nonc3N)nc3cnccc32)cc1`, for which the inhibition stood at 7.87%.

For the compound `COc1cc(Nc2ncc3c(C)nc(-c4cccc(C(F)(F)F)c4)n3n2)cc(OC)c1OC`, the inhibition was determined as 3.91%.
